{"source": "PubChem BioAssay (EPA / NIEHS)", "key": {"[1]": {"test": "TOX21_p53_BLA_p2_viability: Viability Assessment in the Tox21 HCT-116 p53 Agonism Beta-lactamase Assay, Phase 2 (AID 2283591);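 note: actives lower the ATP signal meaning cytotoxicity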", "outline": "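HCT116 p53-bla cells, 4000/well, dosed after 5 h plating (217-fold dilution of DMSO stocks) and incubated 16 h at 37C. Viability taken as cellular ATP by CellTiter-Glo luminescence after 30 min RT; signal loss marks cytotoxicity.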"}, "[2]": {"target": "Cellular tumor antigen p53 (Homo sapiens) (UniProt P04637)", "sequence (P04637 whole entry, looked up)": "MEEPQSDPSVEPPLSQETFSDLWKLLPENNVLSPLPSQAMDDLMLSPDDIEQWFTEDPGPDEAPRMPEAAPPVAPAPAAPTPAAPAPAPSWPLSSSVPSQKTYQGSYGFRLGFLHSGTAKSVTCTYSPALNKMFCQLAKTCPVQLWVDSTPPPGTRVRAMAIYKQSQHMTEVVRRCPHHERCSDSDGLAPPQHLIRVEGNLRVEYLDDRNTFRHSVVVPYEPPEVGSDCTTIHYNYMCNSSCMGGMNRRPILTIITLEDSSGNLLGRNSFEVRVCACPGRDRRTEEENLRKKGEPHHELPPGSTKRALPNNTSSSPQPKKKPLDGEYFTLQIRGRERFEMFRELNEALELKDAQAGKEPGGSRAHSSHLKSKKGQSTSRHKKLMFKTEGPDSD", "test": "TOX21_p53_BLA_p2_ratio: Tox21 HCT-116 p53 Agonism Beta-lactamase Assay, Ratio, Phase 2 (AID 2283592)", "outline": "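HCT116 p53-bla; 4000 cells/well; 5 h pre-incubation; cpd in DMSO, 217-fold dilution; 16 h 37C/5% CO2; CCF4-AM 2 h RT; Ex 405, Em 460/530 ratio; DMSO = baseline; positive fitting direction.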"}, "[3]": {"test": "TOX21_p53_BLA_p3_viability: Viability Assessment in the Tox21 HCT-116 p53 Agonism Beta-lactamase Assay, Phase 3 (AID 2283593);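 note: cells exposed to compound for 16 h before reading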", "outline": "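HCT116 cells, 4000/well, dosed 5 h after plating by pin transfer (217-fold dilution from DMSO stock) and incubated 16 h at 37C, 5% CO2. Viability read as ATP luminescence with CellTiter-Glo after 30 min at room temperature.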"}, "[4]": {"test": "TOX21_p53_BLA_p4_viability: Viability Assessment in the Tox21 HCT-116 p53 Agonism Beta-lactamase Assay, Phase 4 (AID 2283597);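 note: hits lower the luminescence signal meaning cytotoxicity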", "outline": "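Cells plated, 5 h pre-incubation; DMSO compounds pinned (217-fold dilution); 16 h, 37C/5% CO2; CCF4-AM 2 h RT; CellTiter-Glo 30 min RT; luminescence read.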"}, "[5]": {"target": "Cellular tumor antigen p53 (Homo sapiens) (UniProt P04637)", "test": "TOX21_p53_BLA_p5_ratio: Tox21 HCT-116 p53 Agonism Beta-lactamase Assay, Ratio, Phase 5 (AID 2283599)", "outline": "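HCT-116 p53-bla cells (4000/well) plated 5 h, dosed with compound (217-fold DMSO dilution) for 16 h at 37 C; CCF4-AM substrate 2 h at room temperature. Activity is the 460/530 nm emission ratio (405 nm excitation), fitted in gain-of-signal direction versus DMSO.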"}, "[6]": {"test": "TOX21_p53_BLA_p5_viability: Viability Assessment in the Tox21 HCT-116 p53 Agonism Beta-lactamase Assay, Phase 5 (AID 2283600)", "outline": "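4000 cells/well; 5 h pre-incubation; DMSO compounds pin-transferred, 217-fold dilution; 16 h, 37C/5% CO2; CCF4-AM 2 h RT; CellTiter-Glo 30 min RT; luminescence.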"}, "[7]": {"target": "Cellular tumor antigen p53 (Homo sapiens) (UniProt P04637)", "test": "TOX21_p53_BLA_p4_ratio: Tox21 HCT-116 p53 Agonism Beta-lactamase Assay, Ratio, Phase 4 (AID 2283601)", "outline": "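HCT-116 p53 beta-lactamase reporter cells (4000/well) preincubated 5 h, then compound (217-fold dilution of DMSO stock) for 16 h at 37C. CCF4-AM substrate added 2 h at room temperature; 460/530 nm emission ratio fitted upward versus DMSO.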"}, "[8]": {"target": "Cellular tumor antigen p53 (Homo sapiens) (UniProt P04637)", "test": "TOX21_p53_BLA_p3_ratio: Tox21 HCT-116 p53 Agonism Beta-lactamase Assay, Ratio, Phase 3 (AID 2283596)", "outline": "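HCT116 p53-bla cells (4000/well) given compound in DMSO (217-fold dilution) after 5 h, incubated 16 h at 37C. CCF4-AM substrate 2 h at room temperature; 460/530 nm emission ratio, gain fitted against DMSO.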"}, "[9]": {"test": "CCTE_Harrill_HTTr_Viability_MCF7: CCTE's 6-hour Cell Viability Assessment for the High-Throughput Transcriptomics (HTTr) Platform, in MCF-7 cells cultured in DMEM + 10% fetal bovine serum, Harrill Lab (AID 2284010; active = hit-call score of the fitted dose curve at least 0.9, where 1 is the maximum; inactive = score below 0.9)", "outline": "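Viability measured through PI dye exclusion by high-content imaging at 6 h post-dosing.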"}, "[10]": {"test": "CCTE_Harrill_HTTr_Apoptosis_MCF7: CCTE's 6-hour Apoptosis Assessment for the High-Throughput Transcriptomics (HTTr) Platform, in MCF-7 cells cultured in DMEM + 10% fetal bovine serum, Harrill Lab (AID 2284011; active = hit-call score of the fitted dose curve at least 0.9, where 1 is the maximum; inactive = score below 0.9)", "outline": "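MCF-7 (DMEM + 10% FBS), 384-well; 8-pt dilution series, 6 h chemical exposure; caspase-3/7 activation via CellEvent Caspase 3/7 Green, HCI; bidirectional fit vs DMSO.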"}}, "note": "Inconclusive results are not listed. Activity calls are given as the source filed them. Rule for the calls, unless noted: active = hit-call score of the fitted dose curve at least 0.9, where 1 is the maximum; inconclusive = response in the unintended direction; inactive = score below 0.9.", "data": [{"smiles": "CC(=O)OCC(=O)[C@H]1CC[C@H]2[C@@H]3CC[C@H]4C[C@H](O)CC[C@]4(C)[C@H]3C(=O)C[C@]12C", "values": [{"measurement": "outcome", "setting": "[1]", "result": "inactive"}, {"measurement": "outcome", "setting": "[2]", "result": "inactive"}, {"measurement": "outcome", "setting": "[3]", "result": "inactive"}, {"measurement": "outcome", "setting": "[4]", "result": "inactive"}, {"measurement": "outcome", "setting": "[5]", "result": "inactive"}, {"measurement": "outcome", "setting": "[6]", "result": "inactive"}, {"measurement": "outcome", "setting": "[7]", "result": "inactive"}]}, {"smiles": "Oc1ccc(C2(c3ccc(O)cc3)CCCCC2)cc1", "values": [{"measurement": "AC50", "setting": "[1]", "result": "72.1 µM (active)"}, {"measurement": "AC50", "setting": "[2]", "result": "83.2 µM (active)"}, {"measurement": "AC50", "setting": "[3]", "result": "44.1 µM (active)"}, {"measurement": "AC50", "setting": "[8]", "result": "83.7 µM (active)"}, {"measurement": "AC50", "setting": "[6]", "result": "74 µM (active)"}, {"measurement": "AC50", "setting": "[7]", "result": "82.9 µM (active)"}, {"measurement": "outcome", "setting": "[9]", "result": "inactive"}, {"measurement": "outcome", "setting": "[10]", "result": "inactive"}]}, {"smiles": "O=C(NCc1cccnc1)Nc1ccc([N+](=O)[O-])cc1", "values": [{"measurement": "outcome", "setting": "[1]", "result": "inactive"}, {"measurement": "outcome", "setting": "[2]", "result": "inactive"}, {"measurement": "outcome", "setting": "[3]", "result": "inactive"}, {"measurement": "outcome", "setting": "[4]", "result": "inactive"}, {"measurement": "outcome", "setting": "[5]", "result": "inactive"}, {"measurement": "outcome", "setting": "[6]", "result": "inactive"}, {"measurement": "outcome", "setting": "[7]", "result": "inactive"}]}, {"smiles": "CCN(CC)C(=O)[C@@H]1C=C2c3cccc4[nH]cc(c34)C[C@H]2N(C)C1", "values": [{"measurement": "outcome", "setting": "[1]", "result": "inactive"}, {"measurement": "outcome", "setting": "[2]", "result": "inactive"}, {"measurement": "outcome", "setting": "[3]", "result": "inactive"}, {"measurement": "outcome", "setting": "[4]", "result": "inactive"}, {"measurement": "outcome", "setting": "[5]", "result": "inactive"}, {"measurement": "outcome", "setting": "[6]", "result": "inactive"}, {"measurement": "outcome", "setting": "[7]", "result": "inactive"}]}, {"smiles": "CC[C@H]1[C@@H]2C[C@H]3[C@@H]4N(C)c5ccccc5[C@]45C[C@@H](C2C5O)N3[C@@H]1O", "note": "(stereo partly drawn)", "values": [{"measurement": "outcome", "setting": "[1]", "result": "inactive"}, {"measurement": "outcome", "setting": "[2]", "result": "inactive"}, {"measurement": "outcome", "setting": "[3]", "result": "inactive"}, {"measurement": "outcome", "setting": "[4]", "result": "inactive"}, {"measurement": "outcome", "setting": "[6]", "result": "inactive"}, {"measurement": "outcome", "setting": "[7]", "result": "inactive"}]}, {"smiles": "CCC1(c2ccccc2)CCC(=O)NC1=O", "note": "(stereo not drawn)", "values": [{"measurement": "outcome", "setting": "[1]", "result": "inactive"}, {"measurement": "outcome", "setting": "[2]", "result": "inactive"}, {"measurement": "outcome", "setting": "[3]", "result": "inactive"}, {"measurement": "outcome", "setting": "[5]", "result": "inactive"}, {"measurement": "outcome", "setting": "[6]", "result": "inactive"}]}, {"smiles": "CN1CCc2cc(Cl)c(O)cc2[C@H]2c3ccccc3CC[C@@H]21", "values": [{"measurement": "outcome", "setting": "[1]", "result": "inactive"}, {"measurement": "outcome", "setting": "[2]", "result": "inactive"}, {"measurement": "outcome", "setting": "[8]", "result": "inactive"}, {"measurement": "outcome", "setting": "[4]", "result": "inactive"}, {"measurement": "outcome", "setting": "[5]", "result": "inactive"}, {"measurement": "outcome", "setting": "[6]", "result": "inactive"}]}, {"smiles": "COP(=O)(OC)OC(=CCl)c1cc(Cl)c(Cl)cc1Cl", "values": [{"measurement": "outcome", "setting": "[1]", "result": "inactive"}, {"measurement": "outcome", "setting": "[2]", "result": "inactive"}, {"measurement": "outcome", "setting": "[8]", "result": "inactive"}, {"measurement": "outcome", "setting": "[4]", "result": "inactive"}, {"measurement": "outcome", "setting": "[5]", "result": "inactive"}]}, {"smiles": "C=CC=O", "values": [{"measurement": "outcome", "setting": "[1]", "result": "inactive"}, {"measurement": "outcome", "setting": "[2]", "result": "inactive"}, {"measurement": "outcome", "setting": "[8]", "result": "inactive"}, {"measurement": "outcome", "setting": "[4]", "result": "inactive"}, {"measurement": "outcome", "setting": "[5]", "result": "inactive"}, {"measurement": "outcome", "setting": "[6]", "result": "inactive"}]}, {"smiles": "CNC(=O)Oc1cc(C)cc(C(C)C)c1", "values": [{"measurement": "outcome", "setting": "[1]", "result": "inactive"}, {"measurement": "outcome", "setting": "[2]", "result": "inactive"}, {"measurement": "outcome", "setting": "[8]", "result": "inactive"}, {"measurement": "outcome", "setting": "[4]", "result": "inactive"}, {"measurement": "outcome", "setting": "[5]", "result": "inactive"}, {"measurement": "outcome", "setting": "[6]", "result": "inactive"}, {"measurement": "outcome", "setting": "[7]", "result": "inactive"}]}, {"smiles": "ClC(Cl)(Cl)C(Cl)(Cl)Cl", "values": [{"measurement": "outcome", "setting": "[1]", "result": "inactive"}, {"measurement": "outcome", "setting": "[2]", "result": "inactive"}, {"measurement": "outcome", "setting": "[3]", "result": "inactive"}, {"measurement": "outcome", "setting": "[6]", "result": "inactive"}]}]}
